# Assay outcomes (PubChem)
# Shown are actives, neighbours in structure and some others; about 4% of the full set was active somewhere.
# GDH-TPI inh = inhibits GDH-TPI coupling enzymes, artifact for Mtb FBA screen; GDH-TPI coupled enzyme counterscreen, NADH absorbance; 1.2% of 360,000 active; AID 588335; inhibition, % at 4.8 µM; in the data active means inhibition above about 30%;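 further: 0% = DMSO wells and 100% = wells lacking the enzyme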
# RecA intein inh = inhibitors of M. tuberculosis RecA intein splicing | P9WHJ3 | cell-free RecA intein splicing, fluorescence | inhibition, % (no concentration beside the values) | 0.75% of 290,000 active; in the data active means inhibition above about 30%; inconclusive means no clear call, values can overlap the other calls;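 further: 0% = vehicle wells and 100% = reference inhibitor control wells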
# Mtb FBA inh = inhibitors of M. tuberculosis fructose-bisphosphate aldolase. purified M. tuberculosis FBA, fluorescence read-out. inhibition, % at 1 µM. 2.3% of 360,000 active. AID 588726; in the data active means inhibition above about 27%;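 further: 0% = vehicle and 100% = reference inhibitor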
# UGM FP inh = Mtb UDP-galactopyranose mutase inhibition | purified UGM, fluorescence polarization probe displacement | 0.06% of 320,000 active | AID 504406 | P9WIQ1 | inhibition, % at 10 µM; in the data active means inhibition above about 10%, passing the limit was not always enough; inconclusive means no clear call, values can overlap the other calls
# Rv3671c inh = Rv3671c (M. tuberculosis) protease inhibition. P9WHR9. 0.048% of 320,000 active. inhibition, % at 5.96 µM; in the data active means inhibition above about 38%;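 further: extracellular domain of Rv3671c used as enzyme; 0% = enzyme with DMSO and 100% = no enzyme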
# Target sequence (P9WHR9 whole entry, looked up, the tested form may be a part): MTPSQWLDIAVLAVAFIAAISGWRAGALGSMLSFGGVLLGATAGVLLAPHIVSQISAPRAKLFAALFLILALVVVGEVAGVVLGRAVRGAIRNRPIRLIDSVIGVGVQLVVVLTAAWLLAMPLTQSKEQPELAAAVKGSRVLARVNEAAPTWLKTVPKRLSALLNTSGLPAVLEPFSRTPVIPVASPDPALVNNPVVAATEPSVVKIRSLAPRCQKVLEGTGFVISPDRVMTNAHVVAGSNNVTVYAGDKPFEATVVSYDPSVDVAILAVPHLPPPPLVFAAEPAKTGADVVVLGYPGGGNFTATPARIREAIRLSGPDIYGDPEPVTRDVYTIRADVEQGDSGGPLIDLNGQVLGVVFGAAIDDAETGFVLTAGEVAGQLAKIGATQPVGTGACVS
# Mtb bLac sens = beta-lactam sensitization of Mtb H37Rv; 0.27% of 330,000 active; inhibition, % at 25 µM; AID 434955; M. tuberculosis H37Rv growth with meropenem, percent inhibition; call rule not given here;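 further: growth measured after seven days incubation then overnight dye step; 0% = bacteria only wells and 100% = bacteria with antibiotic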
# The depositor's hits bear a star; i = inactive; ? = inconclusive; . = no result given; + = active, no number; ! = not active in a repeat.
SMILES,GDH-TPI inh,RecA intein inh,Mtb FBA inh,UGM FP inh,Rv3671c inh,Mtb bLac sens
CCN(CC)C(=O)Cn1cc(SCC(=O)NC2CCCCC2)c2ccccc21,-2,.,-1,.,.,.
O=C(c1cnc2sccn2c1=O)N1CCCc2ccccc21,32*,4,0,-2,-3,-2
CCN(CC)CCOc1ccc(-c2c(C)c3c(ccc4ccccc43)oc2=O)cc1,9,.,4,.,.,.
COc1cc2c(cc1OC)-c1cc(Nc3ccc4c(c3)OCCO4)nc(=O)n1CC2,36*,2,3,0,-6,30
CC1CCN(C(=O)CN2C(=O)c3cccc4cccc(c34)C2=O)CC1,35*,-1,21,2,-9,-7
COc1ccc(S(=O)(=O)N(C)CC(=O)NCc2ccc3c(c2)OCO3)cc1,0,-1,4,-2,-7,-1
CCCOc1ccc(C(=O)N/N=C/c2ccc(-c3ccc(S(=O)(=O)Nc4ncccn4)cc3)o2)cc1,33*,-1,25,0,-3,.
COc1ccc2[nH]c(=O)c(-c3nnn(-c4ccc(F)cc4)n3)cc2c1,0,-16,11,3,5,-2
CCCc1[nH]nc2c1C(Cc1ccccc1)C(C#N)=C(N)O2 (stereo not drawn),15,28,1,-2,7,-4
CC/C(=N/NC(=O)c1ccccc1O)c1c(C)[nH]n(-c2ccccc2)c1=O,31*,27,0,1,-1,22
CC(C)OC(=O)CC(=O)c1sc2nc3c(cc2c1N)CN(C)CC3,.,-24,.,16*,-2,0
COc1cc(C)c(NC(=O)C2CCN(S(=O)(=O)c3cccs3)CC2)cc1OC,9,.,4,1,-5,-5
COc1ccc(Nc2nc(N3CCN(S(C)(=O)=O)CC3)nc3ccccc23)c(OC)c1,16,.,4,5,1,-7
O=C(O)c1cc(-c2cc(C(=O)O)c3ccccc3n2)nc2ccccc12,.,1,.,3,-4,8
CCC(=O)NC(=S)Nc1ccc(NC(=O)c2cc3ccccc3o2)c(OC)c1,32*,0,1,0,-7,-6
S=c1[nH]nc(-c2ccccc2)n1/N=C/c1ccc(-c2ccccc2Cl)o1,28,6,-5,-2,-8,5
COc1ccc(NC(=O)CSCC(=O)NC2(C)CCS(=O)(=O)C2)cc1 (stereo not drawn),8,0,3,2,-4,-5
O=C(c1ccc(F)cc1Cl)N1CCN(S(=O)(=O)c2cccs2)CC1,-6,3,-2,2,1,?
C=CC[C@@H](CC(=O)OC(C)(C)C)C(=O)OC[C@@H]1CCCN1C(=O)[C@@H](CC=C)CC(=O)N(CCO)Cc1ccccc1,-2,.,-1,-3,4,11
COc1ccc(-c2cc(C(=O)Oc3ccc([N+](=O)[O-])cc3)c3ccccc3n2)cc1,23,3,+,-1,5,23
Cc1cccn2c(=O)c3cc(C(=O)NCC4CCCO4)c(=N)n(CCN4CCOCC4)c3nc12 (stereo not drawn),24,i,145*,1,3,-4
Cc1cc(Nc2ccc([N+](=O)[O-])cc2)c2ccccc2n1,25,0,-2,3,-6,1
COc1cc(/C=C/CNC[C@H]2O[C@@H](n3cnc4c(N)ncnc43)[C@H](O)[C@@H]2O)ccc1O,.,.,2,.,.,.
Cc1c(N=Cc2c(O)n(CCc3ccc(F)cc3)c(=O)[nH]c2=O)c(=O)n(-c2ccccc2)n1C,36*,-3,-4,0,-1,0
COc1ccc2cc(C(=O)NCc3ccco3)c(=Nc3ccc(C(=O)O)cc3)oc2c1,25,5,14,0,-46,-2
SMILES,GDH-TPI inh,RecA intein inh,Mtb FBA inh,UGM FP inh,Rv3671c inh,Mtb bLac sens
CCOc1ccc(/C=N/NC(=O)c2ccc3nc[nH]c3c2)cc1OC,42*,.,4,.,.,.
O=C(NCc1ccccn1)c1cccc(S(=O)(=O)NCc2ccccc2)c1,14,-2,5,1,5,-3
COc1cc(/C=N/Nc2nc(=O)[nH]nc2C)ccc1O,32*,-5,-6,0,-8,3
COc1cccc(CNc2nc3cc(C(C)=C(C)C)sc3c(=O)n2C)c1,-1,.,3,.,.,.
COCCCNc1nc(CC(C)C)nc2c1nnn2Cc1ccccc1,8,-2,0,1,2,4
O=[N+]([O-])c1ccc(C=NNc2ccc(S(=O)(=O)O)cc2)cc1,31*,.,-19,.,.,.
CCOc1cc(C(=O)N(CC)CC(=O)Nc2c(F)cccc2F)ccc1OCC(=O)N1CCCCC1,6,3,-1,-4,11,-6
O=C(c1cc2c(ccc3ccccc32)oc1=O)N1CCCC1,16,-10,166*,0,1,-5
CCN(C(=O)c1cc2cc3ccc(C)cc3nc2o1)c1ccc(OC)cc1,19,4,-4,2,-4,83
Cc1nc2ccccn2c1C(=O)N/N=C/c1cc(C)n(-c2ccc(Br)cc2)c1C,37*,5,0,-1,0,45
CCOc1ccccc1-c1ccc(C(=O)NCc2ccccc2)o1,14,11,+,2,-16,44
CCCS(=O)(=O)NC(=O)C1(C)CCN(C(=O)c2ccccc2OC(F)(F)F)C1 (stereo not drawn),1,.,3,.,.,.
COc1ccccc1C(=O)Nc1nnc(SCC(=O)NC2CCCC2)s1,2,3,6,1,0,5
CSc1ccc(/C=N/NC(=O)c2sccc2C)cc1,45*,-3,-2,-1,-7,2
CC(C)Cn1c(N)c(C(=O)COC(=O)Cc2cccc(C(F)(F)F)c2)c(=O)n(C)c1=O,8,3,1,2,-2,6
CCOC(=O)c1cnn2c(C)cc(-c3ccc(F)cc3)nc12,13,-4,60*,2,-1,-5
Cc1cccc(C(=O)N=c2c(C#N)cc3c(=O)n4cccc(C)c4nc3n2Cc2ccco2)c1,8,-2,168*,2,-11,-4
Cc1cc(C)c2nc(-c3ccccn3)cc(C(=O)Nc3ccc(S(=O)(=O)Nc4cc(C)on4)cc3)c2c1,19,0,5,-1,-29,51
COc1cc2cc(Oc3ccc4ccc(=O)oc4c3)c(=O)oc2cc1OC(C)=O,28,-68,9,2,3,-5
O=S(=O)(O)c1ccc(N2N=C(c3ccccc3)CC2c2ccccc2)cc1 (stereo not drawn),18,-160,+,3,6,-6
Cc1ccccc1-n1c(O)c(C=NC2CCS(=O)(=O)C2)c2ccccc2c1=O (stereo not drawn),13,-3,2,4,4,4
CCN1CCN(C(=O)c2cc3c(=O)n4ccccc4nc3s2)CC1,18,-82,192*,1,7,2
O=C(Nc1ccccc1Br)C1CCN(S(=O)(=O)c2cccs2)CC1,-10,.,0,-2,3,-7
